Data taken from PubChem BioAssay (NCI).
Where “and” joins values, the source holds several entries; their conditions need not be identical. Equal entries are not always repeated. The panel holds about 83,000 compounds, 20% with a hit somewhere; the sample as a whole holds those more often.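 Activity criterion: percent growth below 10, measured after cells in 96-well plates were exposed to a single compound concentration for 48 hours.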 Values without a mark were called inactive. Calls of active or inactive are those of the source.

The compounds below were run on MDA-MB-468 breast (assay: NCI-60 one-dose screen, 48 h (100 = growth as untreated, 0 = no growth, -100 = all killed)). Conditions: 10 µM unless noted.

| Compound | growth |
| --- | --- |
| COc1ccc(C2=NN(c3nc(-c4ccc(OC)cc4)c(C#N)c(=O)n3C)C(=O)CC2)cc1 | 96.2% |
| O=S(=O)(O)c1cccc2cccnc12 | 100% |
| Cn1cc(-c2csc(-c3cn(CCOC(N)=O)c4ccccc34)n2)c2cccnc21 | 16.2% |
| Fc1ccc(Nc2nc(Nc3ccc(-c4nc5ccccc5[nH]4)cc3)c3cn[nH]c3n2)cc1 | -22.1% (active) |
| CC12CCC3C4(C)COC(c5ccco5)OC4CCC3(C)C1CC(C1=CCOC1=O)O2 (stereo not given) | 91.8% |
| CCOC(=O)C1=C(C)NC(=O)NC1c1c(Cl)n(CCCl)c2ccccc12 (stereo not given) | 97.2% |
| CCCCCC(=O)N(CCCC)CCCC | 97.8% |
| CC(C)(C)n1cc(-c2ccnc(NCCNS(=O)(=O)c3ccc(F)cc3)c2)c(-c2cccc(O)c2)n1 | 8.72% (active) |
| COc1cc(-c2nc3sccn3c2-c2ccnc(NCCNS(=O)(=O)c3ccccc3)n2)ccc1F | 40.2% |
| CCCn1cnc2c1c(=O)n(CCCCC(C)=O)c(=O)n2C | 107% |
| O=C(O)c1ccc2c3c(ncnc13)-c1ccccc1C2=O | 95.7% |
| COC(=O)CCSC1=C(C)C(=O)c2ccccc2C1=O | -24.5% (active) |
| c1ccc2cc(C[n+]3ccn(Cc4ccc5ccccc5n4)c3)ccc2c1 | -26.3% (active) and -3.7% (active) |
| COc1cc(C2CC(c3cccc(Nc4ccncc4)c3)=NN2c2ccccc2)cc(OC)c1OC (stereo not given) | 25.8% |
| C=C1C(=O)O[C@H]2[C@H]1CC/C(COC(=O)NC1CCC(O)CC1)=C\CC[C@@]1(C)O[C@@H]21 (stereo not given in full) | 37% and 31.7% |
| CCN1CCC(CCOC)(CN2c3ccccc3Sc3ccc(Cl)cc32)C1 (stereo not given) | 16.9% |
| CCc1ccc(SC2c3ccc(N(CC)CC)cc3Oc3nc(N)c(C#N)c(N)c32)cc1 (stereo not given) | -41% (active) |
| COc1cc2nc(Nc3cccc(F)c3)nc(Nc3cc(C)[nH]n3)c2cc1OC | -76.6% [20 µM] (active) |
| COc1cc2nc(-c3ccc(C(F)(F)F)cc3)cc(OCCCN3CCCC3)c2cc1OC | 43.8% |
| CCn1c2ccc(O)cc2c2c(C)c3c[n+](C(C)C)ccc3c(C)c21 | -19.7% (active) |

| Compound | growth |
| --- | --- |
| COc1ncc(-c2ccc3ncnc(Nc4cccc(Cl)c4)c3c2)cc1NS(=O)(=O)C1CC1 | -43.9% (active) |
| COc1cc(C(c2c[nH]c3ccccc23)N2CCCC2)ccc1OCc1ccccc1 (stereo not given) | 53.9% |
| CC[C@@H](C(=O)[C@@H](C)[C@@H](O)[C@H](C)[C@@H]1O[C@@H]([C@@H](CC)C(=O)O)CC[C@@H]1C)C1O[C@]2(C=CC(=O)[C@]3(CC[C@@](C)([C@H]4CC[C@](O)(CC)[C@H](C)O4)O3)O2)[C@H](C)C[C@@H]1C (stereo not given in full) | 18.9% |
| COc1cc(/C=N\NC(=O)CN2CCN(c3cc4c(cc3F)c(=O)c(C(=O)N/N=C/c3ccc(O)c(OC)c3)cn4C3CC3)CC2)ccc1O | -37.8% (active) |
| CC1=C2[C@@H](CC1)[C@]1(C)O[C@@](C3CCCCC3)(C[C@H]1OC(=O)CO)[C@H]2OC(=O)/C=C/c1ccccc1 | 87.6% |
| O=C1Nc2cc(Cl)ccc2Oc2cc(Oc3ccccc3)ccc21 | 1.71% (active) |
| C=CCNC(=O)c1ccc(OC)cc1 | 124% |
| C=C/C(C)=C/C[C@]1(C)[C@H](C)[C@@H](OC(=O)CCC)[C@H](O)[C@@]23C(=C[C@H](OC)C[C@@H]12)[C@@H](OC(=O)CCC)O[C@H]3OC(C)=O | -69% (active) |
| C=C(C)[C@@H]1CC[C@]2(C(=O)N3CCN(C)CC3)CC[C@]3(C)[C@H](CC[C@@H]4[C@@]5(C)C/C(=C/c6ccco6)C(=O)C(C)(C)[C@@H]5CC[C@]43C)[C@@H]12 | 64.6% |
| CSc1ccc(C(=O)C[n+]2cccc(C)c2)cc1 | 91.1% |
| CC(=O)Nc1ccc(/C=C2\SC(=S)N(/C=C(\C(C)=O)C(N)=O)C2=O)cc1 | 108% |
| CCOC(Cc1c(N)[nH]c(=S)[nH]c1=O)OCC | 101% |
| O=C(Cc1ccc(NC(=O)c2cccc(Cl)c2)cc1)NCc1ccccc1 | 39% |
| COc1ccc(/C=N/N=C(/c2ccccc2)c2ccc3nc(-c4ccc(Cl)cc4)[nH]c3c2)cc1 | 70% |
| NCCCCCCNc1cc(-c2cccc(OC(F)(F)F)c2)nc2ccc(N3CCCC3)cc12 | -87.9% (active) |
| CCCCOCc1cc(CN2CCN(C)CC2)c(O)c2ncccc12 | 46.1% |
| COc1cc(C(=O)c2cc(C(C)=O)c3c(C)cccn23)cc(OC)c1OC | 81.8% |
| COc1cccc(-c2nc3sccn3c2-c2cccc(S(C)(=O)=O)c2)c1 | 89.1% |
| N=C(N)c1ccc(-c2ccc(-c3ccc(F)cc3)s2)cc1 | -90.7% (active) |
| C=CC(CC(c1ccccc1)(c1ccccc1)c1ccccc1)N(CC)CC (stereo not given) | 30.5% |
